The values that follow come from ChEMBL document CHEMBL2218924, “A broad activity screen in support of a chemogenomic map for kinase signalling research and drug discovery” (Biochem J, 2013).

Test [1] has as its target Tyrosine-protein kinase SYK (Homo sapiens) (UniProt P43405). The settings on record: at 10 µM.
Test [2] deals with T1, Mitogen-activated protein kinase kinase kinase 7 (Homo sapiens) (UniProt O43318).
T1 sequence (whole entry): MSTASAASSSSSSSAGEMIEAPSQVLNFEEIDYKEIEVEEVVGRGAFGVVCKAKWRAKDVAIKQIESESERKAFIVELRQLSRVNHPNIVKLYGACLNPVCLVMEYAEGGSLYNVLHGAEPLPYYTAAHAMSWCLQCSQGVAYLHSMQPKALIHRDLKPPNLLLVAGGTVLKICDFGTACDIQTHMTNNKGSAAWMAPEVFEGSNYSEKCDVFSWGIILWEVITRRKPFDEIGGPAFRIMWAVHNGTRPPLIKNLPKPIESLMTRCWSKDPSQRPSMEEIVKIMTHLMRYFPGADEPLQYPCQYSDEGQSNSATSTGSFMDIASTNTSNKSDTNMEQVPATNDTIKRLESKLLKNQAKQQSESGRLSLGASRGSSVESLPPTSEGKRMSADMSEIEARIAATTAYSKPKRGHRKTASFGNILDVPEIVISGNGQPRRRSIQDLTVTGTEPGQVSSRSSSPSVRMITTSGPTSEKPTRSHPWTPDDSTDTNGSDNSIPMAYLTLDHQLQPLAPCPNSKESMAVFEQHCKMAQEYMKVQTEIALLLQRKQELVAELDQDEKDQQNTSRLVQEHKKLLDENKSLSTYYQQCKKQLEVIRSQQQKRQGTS
The settings on record: at 10 µM.

The target of test [3] is T2, Serine/threonine-protein kinase TAO1 (Homo sapiens) (UniProt Q7L7X3).
T2 sequence (whole entry): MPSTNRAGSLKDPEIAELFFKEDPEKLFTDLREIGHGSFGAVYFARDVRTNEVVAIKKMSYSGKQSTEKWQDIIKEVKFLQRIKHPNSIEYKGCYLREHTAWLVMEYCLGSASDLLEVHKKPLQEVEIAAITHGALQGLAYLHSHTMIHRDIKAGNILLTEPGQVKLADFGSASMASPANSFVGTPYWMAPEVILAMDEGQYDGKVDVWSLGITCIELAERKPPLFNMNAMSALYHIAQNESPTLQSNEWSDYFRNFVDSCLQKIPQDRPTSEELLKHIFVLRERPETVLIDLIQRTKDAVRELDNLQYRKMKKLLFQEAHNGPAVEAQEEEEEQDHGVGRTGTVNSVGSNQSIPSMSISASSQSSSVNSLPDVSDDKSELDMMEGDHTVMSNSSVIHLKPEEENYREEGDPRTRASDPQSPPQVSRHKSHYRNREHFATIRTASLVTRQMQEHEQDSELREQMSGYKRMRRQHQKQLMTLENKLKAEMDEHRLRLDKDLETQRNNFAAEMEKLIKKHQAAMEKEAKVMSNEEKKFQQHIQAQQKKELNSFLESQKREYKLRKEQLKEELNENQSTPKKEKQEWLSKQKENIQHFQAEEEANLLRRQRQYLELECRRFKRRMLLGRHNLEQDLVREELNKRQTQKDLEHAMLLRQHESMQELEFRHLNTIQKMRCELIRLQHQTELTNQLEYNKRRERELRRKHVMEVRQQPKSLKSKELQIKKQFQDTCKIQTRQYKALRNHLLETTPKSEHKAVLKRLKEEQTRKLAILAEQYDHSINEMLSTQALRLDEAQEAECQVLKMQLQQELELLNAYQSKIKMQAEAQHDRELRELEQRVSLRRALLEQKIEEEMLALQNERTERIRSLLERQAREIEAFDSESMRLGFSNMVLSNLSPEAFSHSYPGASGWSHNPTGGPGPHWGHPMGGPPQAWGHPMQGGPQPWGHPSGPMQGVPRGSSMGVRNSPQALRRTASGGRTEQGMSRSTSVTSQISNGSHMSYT
The settings on record: at 1 µM.

The target of test [4] is T2, Serine/threonine-protein kinase TAO1 (Homo sapiens). The settings on record: at 10 µM.
In test [5] the target is T3, Serine/threonine-protein kinase TAO2 (Homo sapiens) (UniProt Q9UL54).
T3 sequence (whole entry): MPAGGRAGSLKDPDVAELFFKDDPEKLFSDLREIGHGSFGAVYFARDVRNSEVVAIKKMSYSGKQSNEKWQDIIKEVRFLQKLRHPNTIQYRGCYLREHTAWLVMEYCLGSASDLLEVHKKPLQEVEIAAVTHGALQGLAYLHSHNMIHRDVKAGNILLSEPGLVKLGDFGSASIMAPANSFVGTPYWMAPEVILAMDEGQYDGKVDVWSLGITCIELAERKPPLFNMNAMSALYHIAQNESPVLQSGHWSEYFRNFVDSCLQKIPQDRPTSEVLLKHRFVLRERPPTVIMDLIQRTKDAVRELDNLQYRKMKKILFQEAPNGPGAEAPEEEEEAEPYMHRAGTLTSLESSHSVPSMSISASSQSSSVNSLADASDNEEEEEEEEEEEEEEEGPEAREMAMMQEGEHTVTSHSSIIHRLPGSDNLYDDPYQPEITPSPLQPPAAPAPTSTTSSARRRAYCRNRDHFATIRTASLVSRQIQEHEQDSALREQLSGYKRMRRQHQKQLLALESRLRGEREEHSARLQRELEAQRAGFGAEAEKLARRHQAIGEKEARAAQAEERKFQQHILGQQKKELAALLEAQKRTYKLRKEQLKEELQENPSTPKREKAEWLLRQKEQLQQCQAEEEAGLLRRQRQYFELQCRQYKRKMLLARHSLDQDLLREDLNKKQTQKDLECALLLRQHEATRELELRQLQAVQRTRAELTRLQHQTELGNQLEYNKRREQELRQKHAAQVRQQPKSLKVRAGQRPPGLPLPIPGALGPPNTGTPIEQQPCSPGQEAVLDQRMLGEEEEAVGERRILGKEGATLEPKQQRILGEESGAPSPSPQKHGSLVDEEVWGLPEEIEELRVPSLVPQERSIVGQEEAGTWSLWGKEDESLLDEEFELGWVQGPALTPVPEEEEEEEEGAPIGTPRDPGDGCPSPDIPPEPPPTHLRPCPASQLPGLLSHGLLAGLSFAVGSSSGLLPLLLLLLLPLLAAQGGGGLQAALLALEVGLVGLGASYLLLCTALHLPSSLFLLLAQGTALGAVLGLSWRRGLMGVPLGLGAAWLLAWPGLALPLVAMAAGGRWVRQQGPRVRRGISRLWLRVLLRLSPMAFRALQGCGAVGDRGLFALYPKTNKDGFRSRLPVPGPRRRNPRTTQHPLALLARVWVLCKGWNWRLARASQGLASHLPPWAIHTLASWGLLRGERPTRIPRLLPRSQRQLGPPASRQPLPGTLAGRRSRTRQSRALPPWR
The settings on record: at 1 µM.

In test [6] the target is T3, Serine/threonine-protein kinase TAO2 (Homo sapiens). Conditions: at 10 µM.
Test [7] addresses T4, Serine/threonine-protein kinase TAO3 (Homo sapiens) (UniProt Q9H2K8).
T4 sequence (whole entry): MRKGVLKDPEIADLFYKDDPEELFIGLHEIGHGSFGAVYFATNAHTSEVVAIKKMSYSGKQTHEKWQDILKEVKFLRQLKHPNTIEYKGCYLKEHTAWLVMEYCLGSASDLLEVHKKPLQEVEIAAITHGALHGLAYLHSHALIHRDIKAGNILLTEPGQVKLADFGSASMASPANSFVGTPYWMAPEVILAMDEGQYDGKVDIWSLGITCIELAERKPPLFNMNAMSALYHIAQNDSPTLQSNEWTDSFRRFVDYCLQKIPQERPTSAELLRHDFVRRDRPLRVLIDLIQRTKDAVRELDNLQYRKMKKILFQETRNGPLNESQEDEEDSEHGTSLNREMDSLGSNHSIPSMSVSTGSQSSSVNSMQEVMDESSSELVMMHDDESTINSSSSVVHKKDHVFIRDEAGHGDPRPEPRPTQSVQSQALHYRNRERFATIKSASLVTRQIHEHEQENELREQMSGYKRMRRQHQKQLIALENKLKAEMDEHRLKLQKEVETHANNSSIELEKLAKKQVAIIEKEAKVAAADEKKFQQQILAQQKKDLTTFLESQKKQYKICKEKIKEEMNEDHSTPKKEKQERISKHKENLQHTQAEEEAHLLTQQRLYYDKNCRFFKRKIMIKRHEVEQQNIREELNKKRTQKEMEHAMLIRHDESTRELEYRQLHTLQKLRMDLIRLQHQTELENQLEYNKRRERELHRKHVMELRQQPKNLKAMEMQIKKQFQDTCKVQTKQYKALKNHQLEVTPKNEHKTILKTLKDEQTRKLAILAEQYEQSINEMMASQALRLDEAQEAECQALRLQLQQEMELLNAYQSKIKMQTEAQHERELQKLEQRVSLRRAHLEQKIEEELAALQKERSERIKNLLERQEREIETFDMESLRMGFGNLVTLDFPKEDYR
Conditions: at 1 µM.

Test [8] concerns the target T4, Serine/threonine-protein kinase TAO3 (Homo sapiens). Conditions: at 10 µM.
Test [9] has as its target T5, Serine/threonine-protein kinase TBK1 (Homo sapiens) (UniProt Q9UHD2).
T5 sequence (whole entry): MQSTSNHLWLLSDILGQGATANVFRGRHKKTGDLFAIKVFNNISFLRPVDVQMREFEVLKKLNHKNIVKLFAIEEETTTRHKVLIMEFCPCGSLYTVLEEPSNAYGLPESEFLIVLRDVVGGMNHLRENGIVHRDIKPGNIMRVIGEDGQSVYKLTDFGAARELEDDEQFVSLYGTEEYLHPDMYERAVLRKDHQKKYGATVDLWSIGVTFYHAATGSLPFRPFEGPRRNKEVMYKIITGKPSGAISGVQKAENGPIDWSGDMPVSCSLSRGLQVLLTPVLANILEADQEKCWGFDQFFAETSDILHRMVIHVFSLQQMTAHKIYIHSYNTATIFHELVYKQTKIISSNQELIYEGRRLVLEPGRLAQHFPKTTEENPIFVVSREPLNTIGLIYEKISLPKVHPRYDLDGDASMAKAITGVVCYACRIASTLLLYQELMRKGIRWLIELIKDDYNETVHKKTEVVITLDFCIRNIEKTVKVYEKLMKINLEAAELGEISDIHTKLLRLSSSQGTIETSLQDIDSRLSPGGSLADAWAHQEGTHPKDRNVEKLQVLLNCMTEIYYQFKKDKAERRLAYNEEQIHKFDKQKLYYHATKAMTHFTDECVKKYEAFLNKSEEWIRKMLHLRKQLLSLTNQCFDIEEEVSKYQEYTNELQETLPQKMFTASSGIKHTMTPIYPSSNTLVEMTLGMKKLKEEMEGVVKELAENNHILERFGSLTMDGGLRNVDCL
The settings on record: at 1 µM.

For `CCCCc1c(-c2ccc(OC)cc2)[nH]c2nccnc12`, the residual activity in test [1] was determined as 39%; in test [2], 86%; in test [3] it was 48%; in test [4], 48%; in test [5], 64%; in test [6], 82%. The residual activity in [7] is 81%; in [8] it was 90%; in [9] it was 61%.
